Reference: PubChem BioAssay (EPA / NIEHS)
Several values for one entry are separate records, joined by “and”; a condition that tells them apart may be missing. Equal values may be shown once. Inconclusive results are not listed. Activity calls are given as the source filed them. How the source made its calls: active means hit-call score of the fitted dose curve at least 0.9, where 1 is the maximum; inconclusive means response in the unintended direction; inactive means score below 0.9.

Experiments:
[1] = Tanguay_ZF_120hpf_MORT_legacy: (Legacy) Oregon State University Tanguay Lab 120 Hour Post-fertilization zebrafish Assay for Mortality (AID 2283633);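 on AC50: fitted as increase in binary mortality versus DMSO negative control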
Method in brief: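 Dechorionated Tropical 5D wild-type zebrafish embryos, one per well from 6 hpf, static exposure in 0.64% DMSO at 28C until 120 hpf. Mortality scored as binary by brightfield microscopy at 24 and 120 hpf.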

[2] = Tanguay_ZF_120hpf_YSE_legacy: (Legacy) Oregon State University Tanguay Lab 120 Hour Post-fertilization zebrafish Assay for Yolk Sac Edema (AID 2283634);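 on AC50: actives raise the incidence of yolk sac edema above the DMSO baseline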
Method in brief: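 Dechorionated Tropical 5D wild-type zebrafish embryos were exposed statically, one per well, from 6 to 120 hpf at 28C in 0.64% DMSO. Yolk sac edema was scored present/absent by brightfield at 120 hpf, and dead embryos were excluded.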

[3] = Tanguay_ZF_120hpf_AXIS_legacy: (Legacy) Oregon State University Tanguay Lab 120 Hour Post-fertilization zebrafish Assay for Body Axis Malformation (AID 2283635);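 on AC50: potency for an increased fraction of larvae scored with body axis malformation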
Method in brief: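 Dechorionated wild-type Tropical 5D zebrafish embryos, one per well, statically exposed from 6 hpf to 120 hpf at 28C in 0.64% DMSO final. Body axis malformation scored present/absent by brightfield microscopy at 120 hpf; dead embryos excluded.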

[4] = Tanguay_ZF_120hpf_EYE_legacy: (Legacy) Oregon State University Tanguay Lab 120 Hour Post-fertilization zebrafish Assay for Eye Malformation (AID 2283636);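 further: binary presence or absence of eye malformation scored by brightfield in 120 hpf larvae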
Method in brief: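 Dechorionated wild-type Tropical 5D zebrafish embryos were exposed statically from 6 hpf, one per well, to 120 hpf at 28C in sealed, foil-covered plates with 0.64% DMSO. Eye malformation was scored present/absent by brightfield microscopy against DMSO controls.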

[5] = Tanguay_ZF_120hpf_SNOU_legacy: (Legacy) Oregon State University Tanguay Lab 120 Hour Post-fertilization zebrafish Assay for Snout Malformation (AID 2283637)
Method in brief: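 Tropical 5D wild-type zebrafish embryos, dechorionated with pronase at 4 hpf, were exposed singly from 6 hpf to 120 hpf statically at 28C in 0.64% DMSO. Snout malformation was scored present/absent by brightfield microscopy, fitted against DMSO.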

[6] = Tanguay_ZF_120hpf_JAW_legacy: (Legacy) Oregon State University Tanguay Lab 120 Hour Post-fertilization zebrafish Assay for Jaw Malformation (AID 2283638);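 on AC50: active means more embryos with jaw malformation than DMSO controls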
Method in brief: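 Dechorionated Tropical 5D wild-type zebrafish embryos, one per well, exposed statically from 6 hpf to 120 hpf at 28C in 0.64% DMSO. Jaw malformation was scored by brightfield microscopy as present or absent. It was not scored in dead embryos.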

[7] = Tanguay_ZF_120hpf_OTIC_legacy: (Legacy) Oregon State University Tanguay Lab 120 Hour Post-fertilization zebrafish Assay for Otic Vesicle Malformation (AID 2283639)
Method in brief: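 Tropical 5D wild-type zebrafish embryos were exposed statically in sealed, foil-covered plates at 28C until 120 hpf, with 0.64% (vol/vol) DMSO final. Otic vesicle malformation was scored present/absent by brightfield microscopy, with DMSO as baseline.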

[8] = Tanguay_ZF_120hpf_PE_legacy: (Legacy) Oregon State University Tanguay Lab 120 Hour Post-fertilization zebrafish Assay for Pericardial Edema (AID 2283640)
Method in brief: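 Tropical 5D wild-type zebrafish embryos were statically exposed until 120 hpf at 28C, with 0.64% DMSO final. Pericardial edema was scored by brightfield as present or absent; endpoints were not scored in dead embryos.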

[9] = Tanguay_ZF_120hpf_BRAI_legacy: (Legacy) Oregon State University Tanguay Lab 120 Hour Post-fertilization zebrafish Assay for Brain Malformation (AID 2283641)
Method in brief: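 Tropical 5D wild-type zebrafish embryos exposed statically until 120 hpf at 28C, 0.64% DMSO final, sealed and dark. Brain malformation scored present/absent by brightfield at 120 hpf; dead embryos excluded. Trimethyltin chloride 5uM positive control.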

[10] = Tanguay_ZF_120hpf_SOMI_legacy: (Legacy) Oregon State University Tanguay Lab 120 Hour Post-fertilization zebrafish Assay for Somite Malformation (AID 2283647)
Method in brief: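 Dechorionated Tropical 5D wild-type zebrafish embryos, one per well from 6 hpf, statically exposed at 28C to 120 hpf in 0.64% DMSO; somite malformation scored present/absent by brightfield; trimethyltin 5 uM positive control; dead embryos not scored.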

[11] = Tanguay_ZF_120hpf_CFIN_legacy: (Legacy) Oregon State University Tanguay Lab 120 Hour Post-fertilization zebrafish Assay for Caudal Fin Malformation (AID 2283649)
Method in brief: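 Dechorionated Tropical 5D wild-type embryos, one per well from 6 hpf, static exposure to 120 hpf at 28C in 0.64% DMSO. Caudal fin malformation scored by brightfield as present/absent; not scored in dead embryos.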

[12] = Tanguay_ZF_120hpf_PIG_legacy: (Legacy) Oregon State University Tanguay Lab 120 Hour Post-fertilization zebrafish Assay for Pigmentation Malformation (AID 2283650)
Method in brief: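 Tropical 5D wild-type zebrafish embryos, dechorionated with pronase at 4 hpf, were exposed singly from 6 hpf to 120 hpf statically at 28C in sealed, dark plates with 0.64% DMSO; pigmentation scored present/absent by brightfield microscopy, fitted against DMSO.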

[13] = Tanguay_ZF_120hpf_CIRC_legacy: (Legacy) Oregon State University Tanguay Lab 120 Hour Post-fertilization zebrafish Assay for Circulatory Malformation (AID 2283651)
Method in brief: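 Tropical 5D wild-type embryos, dechorionated with pronase at 4 hpf, were placed singly in wells at 6 hpf and exposed statically at 28C to 120 hpf (0.64% DMSO final). Circulatory malformation was scored present/absent by brightfield microscopy.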

[14] = Tanguay_ZF_120hpf_SWIM_legacy: (Legacy) Oregon State University Tanguay Lab 120 Hour Post-fertilization zebrafish Assay for Swim Bladder Malformation (AID 2283654);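 further: swim bladder malformation in each larva scored yes or no under brightfield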
Method in brief: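 Dechorionated Tropical 5D wild-type embryos, placed singly from 6 hpf, were statically exposed at 28C to 120 hpf with 0.64% DMSO final; swim bladder malformation was scored present/absent by brightfield microscopy, gain of signal relative to DMSO controls.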

[15] = Tanguay_ZF_120hpf_TRUN_legacy: (Legacy) Oregon State University Tanguay Lab 120 Hour Post-fertilization zebrafish Assay for Truncated Body (AID 2283655)
Method in brief: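 Dechorionated Tropical 5D wild-type embryos placed singly from 6 hpf and statically exposed to 120 hpf at 28C, final DMSO 0.64%. Truncated body scored as present/absent by brightfield; not scored in dead embryos.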

[16] = molecular target: Cellular tumor antigen p53 (Homo sapiens) (UniProt P04637); assay: TOX21_p53_BLA_p4_ratio: Tox21 HCT-116 p53 Agonism Beta-lactamase Assay, Ratio, Phase 4 (AID 2283601)
Cellular tumor antigen p53 (Homo sapiens), sequence (P04637 whole entry, looked up): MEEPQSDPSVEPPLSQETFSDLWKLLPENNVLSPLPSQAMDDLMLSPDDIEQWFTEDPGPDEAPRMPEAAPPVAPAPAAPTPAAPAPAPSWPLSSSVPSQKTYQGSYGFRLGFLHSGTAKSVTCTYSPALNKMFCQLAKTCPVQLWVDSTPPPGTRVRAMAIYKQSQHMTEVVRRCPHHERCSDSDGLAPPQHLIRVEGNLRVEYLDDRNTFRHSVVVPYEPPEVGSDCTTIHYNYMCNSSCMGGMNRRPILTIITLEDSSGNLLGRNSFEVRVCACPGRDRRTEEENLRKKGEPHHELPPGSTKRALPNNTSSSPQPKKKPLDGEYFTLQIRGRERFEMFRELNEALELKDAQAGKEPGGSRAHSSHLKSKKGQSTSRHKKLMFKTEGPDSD
Method in brief: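 HCT116 cells carrying an inducible beta-lactamase reporter were plated at 4000 cells/well, rested 5 h, then exposed to compounds in DMSO (217-fold dilution) for 16 h at 37C. CCF4-AM substrate was loaded 2 h at room temperature; 460/530 nm emission ratio scored gain-of-signal versus DMSO.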

[17] = Tanguay_ZF_120hpf_PFIN_legacy: (Legacy) Oregon State University Tanguay Lab 120 Hour Post-fertilization zebrafish Assay for Pectoral Fin Malformation (AID 2283648);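 further: each larva judged yes or no for fin defect by brightfield with dead larvae skipped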
Method in brief: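 Tropical 5D wild-type embryos, dechorionated with pronase at 4 hpf, were placed singly in wells at 6 hpf and statically exposed until 120 hpf at 28C, sealed and dark, with 0.64% (vol/vol) final DMSO; pectoral fin malformation scored present/absent.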

Measured: AC50

O=C(O)c1nc(Cl)ccc1Cl
not listed: [16] | [17]
inactive: all other assays above

CCOP(=S)(OCC)SCn1c(=O)oc2cc(Cl)ccc21
not listed: [6] | [8] | [11] | [12] | [17]
inactive: all other assays above

N#Cc1cc(Br)c(O)c(Br)c1
active: [16] 57.9 µM and 74.3 µM
not listed: [1] | [17]
inactive: all other assays above

CC1=C(C(=O)Nc2ccccc2)SCCO1
active: [1] 40.4 µM
not listed: [4] | [10] | [12] | [14] | [17]
inactive: all other assays above

CS/C(C)=N/OC(=O)N(C)SN(C)C(=O)O/N=C(\C)SC
active: [3] 24.4 µM
not listed: [10] | [12] | [13] | [17]
inactive: all other assays above

CCOc1cc(Oc2ccc(C(F)(F)F)cc2Cl)ccc1[N+](=O)[O-]
not listed: [4] | [7] | [9] | [12] | [13] | [17]
inactive: all other assays above

COC(=O)C(C)Oc1ccc(Oc2ccc(Cl)cc2Cl)cc1 (centres undefined)
not listed: [12] | [16]
inactive: all other assays above

CC(C)C1(C)N=C(c2nc3ccccc3cc2C(=O)O)NC1=O (centres undefined)
not listed: [1] | [3] | [11] | [12] | [17]
inactive: all other assays above

CCON=C(CC)C1=C(O)CC(c2c(C)cc(C)cc2C)CC1=O (centres undefined)
not listed: [12] | [13] | [17]
inactive: all other assays above

Oc1ccccc1-c1ccccc1
not listed: [3] | [7] | [12] | [17]
inactive: all other assays above

COP(N)(=O)SC (centres undefined)
not listed: [3] | [4] | [6] | [16] | [17]
inactive: all other assays above

CCCCNC(=O)n1c(NC(=O)OC)nc2ccccc21
active: [16] 11.9 µM and 9.73 µM | [2] 52.3 µM | [4] 72.8 µM | [5] 56.7 µM | [6] 59.2 µM
not listed: [9] | [12] | [17]
inactive: all other assays above

CC(C)Oc1cc(-n2nc(C(C)(C)C)oc2=O)c(Cl)cc1Cl
not listed: [6] | [7] | [8] | [10] | [12] | [17]
inactive: all other assays above

C=CCC1=C(C)[C@@H](OC(=O)[C@@H]2[C@@H](C=C(C)C)C2(C)C)CC1=O
not listed: [3] | [5] | [6] | [7] | [12] | [15] | [17]
inactive: all other assays above
